Experimental data as given in PubChem BioAssay (NCI).
Compounds without any hit were thinned out: in the full panel of roughly 79,000, 15% have a hit. Cut-off read from the data, not from the text of the source: active = growth inhibition above about 70%; inactive = the rest.

Key:
[1] = NCI Yeast Anticancer Drug Screen. Data for the rad50 strain (AID 155);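 note: 0% = growth of vehicle-only cultures of the same strain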; details: S. cerevisiae rad50 strain growth inhibition; at 50.0 µM; hits give high values
In short: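 Readout: growth inhibition relative to vehicle-treated cultures. Compound exposure was carried out in a genetically defined yeast strain deficient in DNA damage repair.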

[2] = NCI Yeast Anticancer Drug Screen. Data for the mec2-1 strain (AID 157); details: S. cerevisiae mec2-1 strain, at 50.0 µM, hits give high values
In short: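 Vehicle-treated cultures served as reference for growth inhibition of compound-exposed mec2-1 yeast.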

[3] = NCI Yeast Anticancer Drug Screen. Data for the sgs1 mgt1 strain (AID 161);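 note: 0% = growth of cultures given vehicle only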; details: S. cerevisiae sgs1 mgt1 strain, at 50.0 µM, hits give high values
In short: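 Mutant yeast exposed to compound; growth scored against vehicle-only wells.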

[4] = NCI Yeast Anticancer Drug Screen. Data for the cln2 rad14 strain (AID 165);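 note: 0% = growth equal to vehicle treated cultures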; details: S. cerevisiae cln2 rad14 strain, at 50.0 µM, hits give high values
In short: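 Each compound was tested on cln2 rad14 yeast. Inhibition of growth was calculated against vehicle-exposed controls.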

[5] = NCI Yeast Anticancer Drug Screen. Data for the bub3 strain (AID 167); details: S. cerevisiae bub3 mutant strain, at 50.0 µM, hits give high values
In short: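 Readout: yeast growth inhibition, expressed relative to vehicle-only wells. The test organism is a mutant strain from a panel with lesions in DNA repair or checkpoint genes.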

[6] = NCI Yeast Anticancer Drug Screen. Data for the mlh1 rad18 strain (AID 175); details: S. cerevisiae mlh1 rad18 strain growth inhibition; at 50.0 µM; hits give high values
In short: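 Vehicle-treated cultures served as the reference for growth inhibition in a yeast strain carrying DNA damage repair alterations exposed to each compound.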

Measured: growth inhibition

CCOC(=O)C(N=Nc1ccc(S(N)(=O)=O)cc1)C(C)=O (stereo unspecified)
inactive: [1] -0.9% | [2] -15.1% | [3] -12.7% | [4] -4.25% | [5] -13.2% | [6] 16.1%

C=C(C)COC(=O)COc1ccc(Cl)cc1
inactive: [1] 1.05% | [2] -32.7% | [3] -3.5% | [4] 0.45% | [5] 3.5% | [6] 5.45%

COC(=O)c1ccccc1NC(=O)c1cc(C(=O)O)c(C(=O)Nc2ccccc2C(=O)OC)cc1C(=O)O
inactive: [1] 0.75% | [2] 10.2% | [3] 4.95% | [4] 4.35% | [5] -3.7% | [6] 23.1%

COC(=O)C1C(C(=O)OC)C2N(c3ccccc3)C=NN2C1C(=O)c1ccccc1 (stereo unspecified)
inactive: [1] -62.2% | [2] -10.2% | [3] -16% | [4] -3.65% | [5] 5.05% | [6] -4.65%

CCN(CC)CCn1[nH]c2c3ccc(=O)cc3sc3c(NCCN)ccc1c32
inactive: [1] 13.3% | [2] -3.35% | [3] -12.7% | [4] -5.55% | [5] 2.5% | [6] -2.4%

CCCCCCC(=O)O
inactive: [1] 0.75% | [2] -16.4% | [3] -4.85% | [4] -30.3% | [5] -0.1% | [6] 9.9%

CNC(=O)C(c1ccccc1)C(O)c1ccccc1 (stereo unspecified)
inactive: [1] 10.8% | [2] -3.7% | [3] -11.4% | [4] 10.4% | [5] -0.15% | [6] -10.5%

C=CC12CCC(CC1)n1c(=O)n(C)c(=O)n12
inactive: [1] -8.05% | [2] -11.7% | [3] -11.4% | [4] -34.5% | [5] -18% | [6] -6.8%

[N-]=[N+]=NC(=O)c1ccc(S(=O)(=O)c2ccc(F)cc2)cc1
inactive: [1] 13.4% | [2] 21.8% | [3] 7.6% | [4] 7.85% | [5] 3% | [6] 38.5%

N#CCN1CCOCCOCCN(CC#N)CCOCCOCC1
inactive: [1] 3.1% | [2] -0.75% | [3] 5.75% | [4] 19.7% | [5] 7.4% | [6] 42.1%

O=C(CCc1ccc(O)cc1)c1c(O)cc(O)cc1O
inactive: [1] -5.3% | [2] -29.9% | [3] -11.3% | [4] 12.9% | [5] -11.2% | [6] -9.05%

CC(=O)[C@H]1CC[C@H]2[C@@H]3CC=C4C=CCC[C@@H]4[C@H]3CC[C@]12C
inactive: [1] -14.1% | [2] 20.1% | [3] 22.9% | [4] -52% | [5] 18.8% | [6] 24.4%

O=C(O)[C@@H]1[C@H](C(=O)O)[C@H](C(=O)O)C[C@@H]1C(=O)O
inactive: [1] 6.2% | [2] -33.9% | [3] -24.9% | [4] -1.85% | [5] -69% | [6] 20.1%

CSc1ccc(C)c(/C=N/Nc2ccc([N+](=O)[O-])cc2[N+](=O)[O-])c1
inactive: [1] 7.05% | [2] 26.9% | [3] 18.4% | [4] -13.6% | [5] 0.5% | [6] 3.25%

O=[N+]([O-])c1ccc(/C=C2/c3ccccc3-c3nc4ccccc4cc32)cc1
inactive: [1] 21.9% | [2] -2.55% | [3] -2.9% | [4] -2.6% | [5] 7.3% | [6] 20.8%

Cc1cnc2ccccc2c1
inactive: [1] -12.2% | [2] -2.15% | [3] -5.45% | [4] 4.35% | [5] 0.45% | [6] 2.8%

CCOc1cc(=O)cc2n(-c3cc(OCC)c(OC)c(OCC)c3)c3ccccc3nc1-2
inactive: [1] 38% | [2] 11.7% | [3] 23.6% | [4] 21.9% | [5] -1.4% | [6] -1.2%

O/N=C1/CCCCc2ccccc21
inactive: [1] -13.4% | [2] 0.95% | [3] -21.2% | [4] -29.7% | [5] -14.4% | [6] -15.2%

COc1cccc(C(=O)NNC(=O)c2cccc(OC)c2)c1
inactive: [1] -1.5% | [2] -15.9% | [3] -9.35% | [4] 9.55% | [5] -1.9% | [6] -1.85%

CCC(C)(S)CN (stereo unspecified)
inactive: [1] -1.55% | [2] -2.55% | [3] -7.35% | [4] -37.5% | [5] -11.4% | [6] -1.55%

O=CC1CCCO1 (stereo unspecified)
inactive: [1] 21.2% | [2] -22.2% | [3] 15.2% | [4] 6.9% | [5] 6.45% | [6] 22%

O=C(Nc1ccccc1)SC1CCCCC1
inactive: [1] -4.6% | [2] 4.95% | [3] -8.7% | [4] -21.1% | [5] 3.8% | [6] -1.9%

O=C1c2ccc([N+](=O)[O-])cc2C(=O)N1CC(F)(F)F
inactive: [1] -0.9% | [2] 8.35% | [3] 10.6% | [4] 14.8% | [5] -3% | [6] 3.8%

O=C1CCC2=C(N1)C(=O)C=CC2=O
inactive: [1] 1.8% | [2] 13.2% | [3] -13.2% | [4] -32% | [5] -8.35% | [6] 10.9%

CCOC(=O)c1c(C)n2c3c(cccc13)CCC2
inactive: [1] 23.4% | [2] 16.9% | [3] 3.05% | [4] 61.6% | [5] 8.6% | [6] 12.8%

C=C1c2c(cc3c(c2O)c(=O)c2ccccc2n3C)OC1(C)C
inactive: [1] -31.2% | [2] -36.6% | [3] -23.1% | [4] -24.3% | [5] -25.8% | [6] -25.4%

CCOC/N=C(/N)NC#N
inactive: [1] 25.6% | [2] 2.35% | [3] 10.8% | [4] 13.1% | [5] -3.4% | [6] 33.1%

COc1ccccc1C(=O)NO
inactive: [1] -14.1% | [2] -27.2% | [3] -22.9% | [4] 8.05% | [5] -14.2% | [6] -7.55%

C1CCC(CN2CCN(CC3CCCCO3)CC2)OC1 (stereo unspecified)
inactive: [1] -2.4% | [2] -11.5% | [3] -1.05% | [4] -41.8% | [5] 0.25% | [6] 3.05%

O=c1[nH]nnc2ccccc12
inactive: [1] 2.85% | [2] 4.8% | [3] 1.85% | [4] 4.55% | [5] 17.9% | [6] -0.55%

Cc1cc(C)c(CC(=O)NCC(=O)NN)c(C)c1
inactive: [1] -7.25% | [2] -24.9% | [3] -17.1% | [4] -13.3% | [5] -12% | [6] -28.8%

O=C(O)c1c(Br)c(Br)c(Br)c(Br)c1C(=O)Nc1ccccc1F
inactive: [1] 7% | [2] -3.3% | [3] 7.55% | [4] 20.2% | [5] 4% | [6] 12.4%

c1ccc2cc3ccccc3cc2c1
inactive: [1] 5.75% | [2] 10.7% | [3] -18.5% | [4] -42.6% | [5] -0.85% | [6] 3.7%

Nc1ccccc1SC1CC(=O)N(c2ccc(Br)cc2)C1=O (stereo unspecified)
inactive: [1] 13.2% | [2] 3.4% | [3] 2.75% | [4] 10.8% | [5] 26.6% | [6] 12.3%

COC(=O)c1ccc(/C=C2\N=C(C)OC2=O)cc1
inactive: [1] -17.9% | [2] -28.6% | [3] 0.6% | [4] 12.2% | [5] -22.8% | [6] -17.9%

Cc1ccsc1/C=N/NC(N)=S
inactive: [1] 30% | [2] -7% | [3] 32.5% | [4] 5.55% | [5] 9.2% | [6] 28.7%

C/C=C(\Cl)C(OC(C)=O)OC(C)=O
inactive: [1] -1.45% | [2] -0.2% | [3] -6.15% | [4] -6.8% | [5] 18.4% | [6] 2.55%

O=[N+]([O-])c1ccc(COP(=O)(O)OCc2ccc([N+](=O)[O-])cc2)cc1
inactive: [1] -1.5% | [2] 10.9% | [3] 13.1% | [4] -9.55% | [5] 11.2% | [6] 15.4%

Cc1oc2nc(N(C)C)nc(NN)c2c1C
inactive: [1] 10.1% | [2] 5.55% | [3] -4.55% | [4] -0.75% | [5] 10.2% | [6] -13.8%

O=Cc1ccccc1CCn1c(=O)c2cc3c(=O)n(CCc4ccccc4C=O)c(=O)c3cc2c1=O
inactive: [1] 33.7% | [2] 18.9% | [3] 11.8% | [4] -11.8% | [5] -4.35% | [6] 18.8%

Cc1ccc(NC(=O)NCCCN2CCOCC2)cc1NC(=O)NCCCN1CCOCC1
inactive: [1] -11.8% | [2] -22.6% | [3] 3.85% | [4] 17.2% | [5] 8.3% | [6] 7.05%
